Outcome data for 55 compounds are collected here from the GenesisPotency data set.

Each structure is given as a SMILES string. The campaign covered roughly 290,000 compounds. About 3,000 (1%) were called active. No stated cut-off is given here; in the data, active means inhibition mostly above about 36% (no sharp cut-off); inactive means mostly below about 34%. Only a selection was taken, and actives are over-represented in it overall.

In the assay the target is T1, Nucleotide-binding oligomerization domain-containing protein 1, Homo sapiens (UniProt Q9Y239).
T1 sequence (whole entry): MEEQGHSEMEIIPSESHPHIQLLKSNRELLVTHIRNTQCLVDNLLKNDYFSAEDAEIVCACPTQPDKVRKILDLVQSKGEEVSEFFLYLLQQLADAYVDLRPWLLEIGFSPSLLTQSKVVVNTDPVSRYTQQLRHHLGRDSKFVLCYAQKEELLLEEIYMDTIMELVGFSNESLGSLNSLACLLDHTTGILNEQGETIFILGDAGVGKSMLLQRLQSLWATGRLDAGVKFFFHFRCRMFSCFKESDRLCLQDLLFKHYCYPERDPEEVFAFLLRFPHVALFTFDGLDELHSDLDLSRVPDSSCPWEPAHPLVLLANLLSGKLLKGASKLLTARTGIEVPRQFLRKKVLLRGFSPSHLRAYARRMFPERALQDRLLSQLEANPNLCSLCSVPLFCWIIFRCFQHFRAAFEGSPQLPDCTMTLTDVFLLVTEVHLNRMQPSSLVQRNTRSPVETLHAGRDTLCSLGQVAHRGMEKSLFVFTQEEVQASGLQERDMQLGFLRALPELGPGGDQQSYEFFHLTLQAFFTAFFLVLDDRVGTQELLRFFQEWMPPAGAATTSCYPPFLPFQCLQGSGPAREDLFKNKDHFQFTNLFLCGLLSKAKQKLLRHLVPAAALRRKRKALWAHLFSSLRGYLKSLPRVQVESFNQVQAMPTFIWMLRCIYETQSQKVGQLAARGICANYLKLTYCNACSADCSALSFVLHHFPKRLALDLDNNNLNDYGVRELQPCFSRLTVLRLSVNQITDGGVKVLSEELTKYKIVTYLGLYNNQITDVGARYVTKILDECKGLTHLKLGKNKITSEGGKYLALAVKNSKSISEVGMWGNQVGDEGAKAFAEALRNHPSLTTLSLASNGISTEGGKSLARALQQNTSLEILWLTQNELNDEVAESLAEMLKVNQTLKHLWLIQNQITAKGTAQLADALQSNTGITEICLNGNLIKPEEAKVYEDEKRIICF
The assay is described as follows: NOD1 signaling inhibitors, primary screen, cell-based, luminescence, uHTS (AID 1578).
In the case of `CCN(c1ccccc1)S(=O)(=O)c1ccc(NC(=S)NC(=O)c2cccs2)cc1`, the compound was classed as active.

Turning to `CC(=O)c1c(C)[nH]c(C(=O)OCC(=O)Nc2ccc(C)cc2[N+](=O)[O-])c1C`, the result was active.

Consider `CCCc1cc(=O)n2[nH]cc(-c3ccc(Cl)cc3)c2n1`, for which the call was active.

In the case of `C/C(=N\NC(=O)c1ccc(Cl)cc1)c1ccccn1`, the compound was called active.

For the compound `Cc1cc(N2CCOCC2)c2c(N)c(Br)cc(C)c2n1`, the compound was classed as active.

For the compound `CC(=O)c1cccc(Nc2ncnc3ccc(Br)cc23)c1`, the compound was called active.

On to `COc1ccc(CCNc2ncnc3sccc23)cc1OC`, for which the call was active.

Turning to `O=[N+]([O-])c1cc([N+](=O)[O-])c2oc(-c3ccccc3)c(Br)c2c1O`, the call was active.

`COc1ccccc1-c1cc(C(F)(F)F)nc(S(=O)(=O)CCCC(=O)Nc2cccnc2Cl)n1`: the compound was called active.

`Cn1cc([N+](=O)[O-])c(C(=O)Nc2nc(-c3ccc(Cl)cc3)cs2)n1`: the result was active.

As to `CC(C)c1ccc(-n2c(-c3ccccc3)c[n+]3c2CCc2ccccc2-3)cc1.[Br-]`, the compound was called active.

As for `Cc1ccc(-c2csc3ncnc(Sc4nnc(CN5CCCCCC5=O)o4)c23)cc1`, the result was active.

Regarding `COc1ccc2cc3c(N)nn(C(=O)C4CCC(C(C)(C)C)CC4)c3nc2c1` (stereo not given), the result was active.

For `Cc1ccc(C(=O)Sc2cccccc2=O)cc1`, the compound was classed as active.

Turning to `O=C(COc1ccc(Cl)cc1Cl)Nc1ccc(C(=O)Nc2ccccc2C(=O)O)cc1`, the result was active.

On to `Cn1nc([N+](=O)[O-])nc1Sc1cccc2cccnc12`, for which the call was active.

With `CSCc1nnc(NC(=O)c2ccc(S(=O)(=O)N(CC(C)C)CC(C)C)cc2)o1`, the compound was called active.

For `O=C(Nc1ccccn1)C1CCN(c2ncnc3c2nc2n3CCCCC2)CC1`, the result was active.

As for `Cc1ccccc1CN1CCc2c(OCC(=O)N3CCCc4ccccc43)cccc2C1=O`, the outcome was active.

Regarding `Cc1ccc(-c2csc(NC(=O)c3ccc4c(=O)n5c(nc4c3)CCCCC5)n2)cc1`, the result was active.

For the compound `O=C1NC(=O)/C(=C\c2ccccc2Oc2ccc(F)c(F)c2)S1`, the call was active.

Consider `O=[N+]([O-])c1nn(-c2ccc3c(c2)OCCO3)n(O)c1=Nc1ccccc1`, for which the call was active.

`O=C(c1ccccc1)c1nn(-c2ccc(Cl)cc2)c(=O)cc1C(F)(F)F`: the compound was classed as active.

Regarding `COc1ccc(Cc2[nH]n3c(=O)c(Cl)c(C)nc3c2-c2ccccc2)cc1`, the outcome was active.

For the compound `Cc1ccc(NC(=O)/C=C/c2ccc([N+](=O)[O-])s2)c(C)c1`, the outcome was active.

As for `CCS(=O)(=O)c1ncc(Cl)c(C(=O)Nc2ccc(C)cc2)n1`, the compound was called active.

On to `Cc1cc(C(=O)NC2CCCc3c2cnn3-c2ccc(C)c(C)c2)n(C)n1` (stereo not given), for which the compound was classed as active.

For `Cc1cc(Br)ccc1NC(=O)c1cnc(N2CCN(c3ccccn3)CC2)c2ccccc12`, the call was active.

As for `C[C@@H]1C[C@@H]2O[C@H]2/C=C\C=C\C(=O)Cc2c(Cl)c(O)cc(O)c2C(=O)O1`, the result was active.

Consider `Cc1ccc(CS(=O)(=O)c2ncc(Cl)c(C(=O)Nc3nnc(C(C)C)s3)n2)cc1`, for which the compound was classed as active.

Turning to `Br.CCCCCCCn1c2c(c(=N)c3c1CCC3)CCCC2`, the call was active.

Regarding `CC(C)(C)C(=O)/C(=C/c1ccc(Cl)cc1)n1cncn1`, the result was active.

For `O=C(NCc1ccccc1)c1sc(=S)n2c1[nH]c(=O)c1ccccc12`, the outcome was active.

In the case of `c1ccc2c(c1)ncn2-c1ccc(-c2ccnc(-c3ccncc3)n2)cc1`, the call was active.

In the case of `CCN(Cc1ccccc1)S(=O)(=O)c1ccc(C(=O)Nc2nnc(C3CC3)o2)cc1`, the call was active.

For `COc1cc(/C=C/c2ccc3cccc(O)c3n2)ccc1O`, the compound was called active.

Consider `COc1ccc(-c2csc(NC(=O)c3ccccc3NS(=O)(=O)c3ccc(C)cc3)n2)cc1`, for which the compound was called active.

For the compound `CC(=C/c1ccccc1)/C=N/n1c(-c2ccncc2)n[nH]c1=S`, the outcome was active.

With `N#C/C(=C(/O)Cc1cccc2ccccc12)c1nc2ccccc2s1`, the outcome was active.

In the case of `CC(=O)c1cn(CCOc2cc(C)ccc2C)c2ccccc12`, the compound was called active.

Consider `O=C(c1cc(COc2cccc3cnccc23)on1)N1CCC(c2ccccc2Cl)C1` (stereo not given), for which the call was active.

For the compound `COC(=O)c1sc(NC(=O)c2cc(-c3ccccc3)nc3ccccc23)c(C#N)c1C`, the call was active.

As to `Cc1nnc(SCC(=O)N2CCC(c3noc4ccc(F)cc34)CC2)s1`, the compound was called active.

`Cc1cc(-c2ccc(C)c(S(=O)(=O)N3CCN(c4ccc(F)cc4)CC3)c2)on1`: the compound was called active.

In the case of `Cc1ccc(NC(=O)C2CCCN(c3ncnc4c3nc3n4CCCCC3)C2)nc1` (stereo not given), the result was active.

For the compound `O=C(Nc1ccc(C(F)(F)F)cc1)C1CCN(S(=O)(=O)c2ccc(N3CCCC3=O)cc2)CC1`, the compound was classed as active.

With `O=C(NCC1CCN(Cc2ccc(Cl)cc2)CC1)C1CCCN(c2ncnc3c2nc2n3CCCCC2)C1` (stereo not given), the result was active.

With `CN(C)c1ccnc2sc(C(N)=O)c(N)c12`, the compound was classed as active.

As for `CCOC(=O)c1ccc(NC(=O)Cn2ncc(Cl)c(Cl)c2=O)cc1`, the outcome was active.

As for `CCCCn1c(SCC(=O)Nc2nnc(CC)s2)nc2c1c(=O)n(C)c(=O)n2C`, the call was active.

For `CC(=O)c1ccc(N2CCN(C(=S)Nc3ccc(Oc4ccccc4)cc3)CC2)cc1`, the compound was classed as active.

In the case of `Fc1ccc(NC(=S)N2CCCN(c3ccc(C(F)(F)F)cn3)CC2)c(F)c1`, the result was active.

As to `O=[N+]([O-])c1cccc(S(=O)(=O)Nc2nc3ccccc3nc2Nc2cccc(S(=O)(=O)N3CCCCC3)c2)c1`, the compound was classed as active.

As to `COc1cc(/C=C/C(=O)c2ccc(NS(=O)(=O)c3ccc(C)cc3)cc2)cc(OC)c1O`, the outcome was active.

Turning to `CN(C)/C=C/c1c([N+](=O)[O-])c2ccc(O)cc2n1-c1ccccc1`, the result was active.
